Test results as given in PubChem BioAssay.
Active and inactive are the calls of the source.

Legend:
[1] = compound effects on lung adenocarcinoma cell viability – A549, calcein-AM fluorescence, 48 h, basal, profiling panel (AID 1162); conditions: higher = more signal
[2] = compound effects on differentiated 3T3-L1 adipocyte viability – cell-based, 3T3-L1 adipocytes, calcein-AM fluorescence, 48 h, basal, profiling panel (AID 1163); conditions: 3T3-L1 adipocytes viability, higher = more signal
[3] = compound effects on hepatocellular carcinoma cell viability – HepG2, calcein-AM fluorescence, 48 h, basal, profiling panel (AID 1164); conditions: higher = more signal
[4] = compound effects on multiple myeloma cell viability – MM1S, calcein-AM fluorescence, 48 h, basal, profiling panel (AID 1165); conditions: higher = more signal
[5] = calcein-AM signal in unstimulated myeloma cells – cell-based, calcein-AM fluorescence, 48 h, PK04 Diversity Set, profiling panel (AID 1166); conditions: RPMI8226 myeloma viability, higher = more signal;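 also: cells grown under basal conditions without added stimulus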
[6] = JC-1 mitochondrial signal, unstimulated HepG2 cells – cell-based, JC-1 fluorescence, 24 h, 100 nL compound, profiling panel (AID 1167); conditions: HepG2 mitochondrial potential, higher = more signal
[7] = JC-1 mitochondrial signal, unstimulated adipocytes – cell-based, JC-1 fluorescence, 3T3-L1 adipocytes, 24 h, 100 nL compound, profiling panel (AID 1168); conditions: JC-1 mitochondrial fluorescence, higher = more signal, called active from +8 up or from −8 down
[8] = JC-1 mitochondrial signal, unstimulated myeloma cells – cell-based, JC-1 fluorescence, RPMI8226, 24 h, 100 nL compound, profiling panel (AID 1169); conditions: JC-1 mitochondrial potential fluorescence, higher = more signal
[9] = JC-1 mitochondrial signal, unstimulated MM1S myeloma – cell-based, JC-1 fluorescence, 24 h, 100 nL compound, profiling panel (AID 1170); conditions: MM1S mitochondrial potential, higher = more signal
[10] = resazurin metabolic signal in A549 cells – cell-based, resazurin fluorescence, 24 h, PK04 Diversity Set, profiling panel (AID 1171); conditions: A549 viability, higher = more signal, called active from +8 up or from −8 down
Also: test concentration not given here.

Row | Compound | z-score [1] | z-score [2] | z-score [3] | z-score [4] | z-score [5] | z-score [6] | z-score [7] | z-score [8] | z-score [9] | z-score [10]
1 | COc1cc(Cc2cc3c(c(-c4ccccc4)n2)[Si](C(C)C)(C(C)C)OC3)cc(OC)c1OC | 0.24 | 0.609 | -0.305 | -0.537 | -0.189 | -0.591 | 0.323 (inactive) | 0.138 | 0.382 | 0.534 (inactive)
2 | CC(=O)NCCCC[C@@H]1NC(=O)[C@H]2C[C@@H](C(=O)O)[C@@H](c3cccc(OCCO)c3)N2C1=O | -0.103 | -0.349 | 0.276 | 0.34 | 0.928 | 0.0103 | -0.55 (inactive) | -0.809 | -0.401 | 0.354 (inactive)
3 | CC(C)[Si]1(C(C)C)OCc2cc(-c3ccc(-c4ccc(Cl)c(Cl)c4)o3)nc(-c3ccc(Oc4ccccc4)cc3)c21 | -0.222 | -1.06 | -0.879 | 0.0719 | -0.605 | 0.213 | -0.966 (inactive) | 0.17 | 0.0397 | -0.232 (inactive)
4 | CN1C(=O)C2C=CC(C(O)COCc3ccccc3)N(Nc3ccc([N+](=O)[O-])cc3[N+](=O)[O-])C2C1=O (stereo not given) | 1.02 | -0.611 | -0.832 | -1.38 | -0.988 | -0.681 | -0.985 (inactive) | -0.141 | -0.815 | -0.583 (inactive)
5 | C=C(/C=C\CNS(=O)(=O)c1ccc(C)cc1)[C@H](O)[C@H]1CCCN1S(=O)(=O)c1ccccc1[N+](=O)[O-] | -0.635 | 0.186 | -1.3 | -3.14 | -1.51 | -3.05 | -0.955 (inactive) | -0.938 | -0.671 | 0.0403 (inactive)
6 | Cc1ccc(S[C@]2(C(=O)NCC(C)C)CC(=O)N(C(C)C)[C@@H]2c2ccc(CO)cc2I)cc1 | 1.97 | 0.508 | 0.867 | -2.41 | -2.03 | 0.978 | 0.953 (inactive) | -0.94 | -1.19 | 0.677 (inactive)
7 | COc1ccc(C#Cc2ccc3c(c2)[C@]2(C(=O)N3)[C@H](c3ccccc3OCCO)N3[C@H](c4ccccc4)[C@H](c4ccccc4)OC(=O)[C@H]3[C@@H]2C(=O)NC[C@H](O)c2ccccc2)cc1 | -1.22 | 0.449 | -1.88 | -2.85 | -4.12 | -1.21 | 3.95 (inactive) | -0.957 | -1.66 | -1.01 (inactive)
8 | [N-]=[N+]=NCc1ccccc1[C@H]1OC(c2ccc(OCCCO)cc2)=N[C@@]1(CCS(=O)(=O)c1ccccc1)C(=O)O | 0.0952 | 0.0313 | 0.35 | 0.263 | -0.829 | -1.24 | -1.02 (inactive) | -0.278 | -0.479 | 0.355 (inactive)
9 | CCOC(=O)C1=CCC(c2cccn2C(=O)OC(C)(C)C)N(S(=O)(=O)c2ccc(C)cc2)C1 (stereo not given) | -0.982 | -0.838 | -0.168 | -3.2 | -3.67 | 2.22 | 0.066 (inactive) | -1.11 | -2.93 | -0.373 (inactive)
10 | Cc1ccc(N2C(=O)c3ccccc3[C@@H](C(=O)NCCN3CCOCC3)[C@@H]2c2ccc(CO)cc2)nc1 | -0.619 | 0.112 | -0.45 | 0.128 | 0.0765 | -0.274 | 0.111 (inactive) | -0.171 | 0.235 | 0.444 (inactive)
11 | O=C1N(Cc2ccccc2)Cc2ccccc2C[C@@]12COC(c1ccc(OCCCO)cc1)=N2 | -1.62 | 1.06 | 0.325 | -3.63 | -4.39 | -0.641 | 0.172 (inactive) | -1.18 | -1.91 | -2.8 (inactive)
12 | CC(C)(C)OC(=O)CC[C@]1(C(N)=O)N=C(c2ccc(OCCCO)cc2)O[C@H]1c1ccccc1N=[N+]=[N-] | -0.263 | -0.251 | 0.934 | 0.381 | 0.882 | -0.445 | -0.109 (inactive) | -0.132 | -1 | 0.066 (inactive)
13 | CCCCCCCCCCC(O)C1C=CC2C(=O)N(C)C(=O)C2N1Nc1ccccc1 (stereo not given) | -2.46 | -1.27 | -1.38 | -3.85 | -4.07 | -1.18 | -0.92 (inactive) | -0.744 | 0.0317 | -0.545 (inactive)
14 | COC(=O)[C@@]1(Cc2ccccc2)[C@H]2c3cc(C(=O)N(C)C)n(Cc4ccc(Cl)c(C(F)(F)F)c4)c3C[C@H]2CN1C(=O)c1ccccc1 | -1.42 | 0.562 | -2.06 | -2.56 | -4.44 | 2.34 | -1.28 (inactive) | -0.968 | -1.24 | -1.6 (inactive)
15 | O=C(O)C1=CC[C@H]2C(=O)N(c3ccccc3)C(=O)[C@@H]12 | -1.05 | -0.261 | -0.625 | -0.911 | -0.222 | -0.915 | -0.162 (inactive) | 0.364 | -1.46 | 0.64 (inactive)
